Inconclusive results are not listed. Calls of active or inactive are those of the source. Unless noted, the call rests on the fitted dose curve; in most records, active means well fitted curve in the direction sought with a large enough effect; inconclusive means small, poorly fitted or top-dose-only effect, or another doubt; inactive means no such curve, though single readings can be large or run the other way.
Experiments:
[1] = qHTS Assay for Identifying Gametocytocidal Compounds (AID 743244); further: potency means the concentration at half of the fitted maximal effect;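 on max response: on the % scale 0 is the no-effect control and ±100 the full control effect; actives lower the fluorescent signal which means gametocytes are killed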; conditions: P. falciparum 3D7 stage III-V gametocytes, alamarBlue, 72 h; max response: stronger effect = lower value
Summary of the method: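 Late gametocytes (III–V), P. falciparum 3D7; 72 h drug, then 24 h alamarBlue; resazurin reduction read by fluorescence.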

[2] = qHTS profiling of the MIPE4 collection as inhibitors of Plasmodium falciparum (3D7) proliferation (AID 743344; call rule not given here;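 further: scaled between DMSO vehicle wells and 0.29 µM artemisinin as full inhibition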); conditions: P. falciparum 3D7 in erythrocytes, SYBR Green DNA fluorescence, 72 h; at 28.5 µM (top of the series) unless noted
Summary of the method: (§1)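 Erythrocytes infected with P. falciparum (0.3% parasitemia, 2.5% hematocrit) incubated with compounds 72 h at 37 C, 5% CO2. Lysis with saponin/Triton buffer containing SYBR Green I, overnight at room temperature in the dark; DNA fluorescence (485/535 nm) normalised to 0.29 uM artemisinin and DMSO.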

[3] = qHTS profiling of the MIPE4 collection as inhibitors of Plasmodium falciparum (DD2) proliferation (AID 743345; call rule not given here); conditions: P. falciparum Dd2 in erythrocytes, SYBR Green DNA, 72 h; at 28.5 µM (top of the series) unless noted
Summary of the method: as §1

[4] = qHTS profiling of the MIPE4 collection as inhibitors of Plasmodium falciparum (DD2) proliferation (Rep 2) (AID 743346; call rule not given here); conditions: P. falciparum Dd2 in erythrocytes, SYBR Green DNA, 72 h; at 28.5 µM (top of the series) unless noted
Summary of the method: as §1

[5] = qHTS profiling of the MIPE4 collection as inhibitors of Plasmodium falciparum (HB3) proliferation (AID 743347; call rule not given here;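 further: plate controls were DMSO vehicle wells for no effect and artemisinin wells for full effect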); conditions: P. falciparum HB3 in erythrocytes, SYBR Green DNA, 72 h; at 28.5 µM (top of the series) unless noted
Summary of the method: as §1

CC(NCCC(c1ccccc1)c1ccccc1)c1ccccc1 (configuration not stated)
Potency [1]: 12.6 µM (active) | parasite growth, % of DMSO control [2]: 9.45% | parasite growth remaining, % of DMSO control (lower = more inhibition) [3]: 9.26% | parasite growth, % of control (lower = inhibition) [4]: 16.7% | growth, % of control [5]: 3.07%

NCC[C@H](O)C(=O)N[C@@H]1C[C@H](N)[C@@H](O[C@H]2O[C@H](CN)[C@@H](O)[C@H](O)[C@@H]2O)[C@H](O)[C@@H]1O[C@H]1O[C@H](CO)[C@@H](O)[C@H](N)[C@@H]1O
parasite growth, % of DMSO control [2]: 98% [at 0.217 µM] | parasite growth remaining, % of DMSO control (lower = more inhibition) [3]: 89.8% [at 0.217 µM] | parasite growth, % of control (lower = inhibition) [4]: 163% [at 0.217 µM] | growth, % of control [5]: 94.3% [at 0.217 µM]

N=C(N)c1ccc(OCCCOc2ccc(C(=N)N)cc2)cc1
Potency [1]: 4.47 µM (active)

CCOC(=O)NNc1ccc(N(CC)CC(C)O)nn1 (configuration not stated)
max response [1]: 0.172% (inactive)

CCOC(=O)c1ccc(NC(=O)CN2CCCCC2)cc1
max response [1]: 11.1% (inactive)

CCN1C(=O)c2ccccc2C1Nc1ccc(OCCN2CCCCC2)cc1 (configuration not stated)
max response [1]: -8.48% (inactive)

O=[N+]([O-])c1ccc(O)c2ncccc12
Potency [1]: 8.91 µM (active)

COc1cc(NS(=O)(=O)c2ccc(N)cc2)nc(C)n1
max response [1]: 34.9% (inactive)

CCCCNc1ccc(C(=O)OCCN(CC)CC)cc1
max response [1]: -4.4% (inactive)

CC(C)(C)C(O)/C=C/c1ccc2c(c1)OCO2 (configuration not stated)
max response [1]: -15.2% (inactive)

O=S(=O)(O)c1ccc2nc(-c3ccccc3)[nH]c2c1
max response [1]: 9.66% (inactive)

O=C(O)CNC(=O)CNC(=O)CNC(=O)CSC(=O)c1ccccc1
max response [1]: 0.93% (inactive)

CCOC(=O)[C@H](CCc1ccccc1)N[C@@H](C)C(=O)N(CC(=O)O)C1Cc2ccccc2C1
max response [1]: -4.1% (inactive)

CSc1ccc(/C=C2/C(C)=C(CC(=O)O)c3cc(F)ccc32)cc1
max response [1]: -4.94% (inactive)

Cc1cccc(N(C)C(=S)Oc2ccc3c(c2)CCC3)c1
max response [1]: 14.9% (inactive)

O=C1CC2(CCCC2)CC(=O)N1CCNCC1COc2ccccc2O1 (configuration not stated)
max response [1]: 2.39% (inactive)

NCC(=O)O
max response [1]: -6.74% (inactive)

O=C(CO)[C@@H](O)[C@H](O)[C@@H](O)CO
max response [1]: -0.255% (inactive)

CC[C@@H]([C@H](C)O)n1ncn(-c2ccc(N3CCN(c4ccc(OC[C@@H]5CO[C@@](Cn6cncn6)(c6ccc(F)cc6F)C5)cc4)CC3)cc2)c1=O
max response [1]: 13.4% (inactive)

Cc1ccccc1N1CCN(CCc2nnc3n2CCCC3)CC1
max response [1]: -15.7% (inactive)

Source: PubChem BioAssay (NCATS)
